Hits are enriched below; roughly 3.4% of the tested compounds scored in any of these assays.
FBW7 activator: FBW7 E3 ligase activators, primary screen, biochemical, AlphaScreen, human | F-box/WD repeat-containing protein 7 (Homo sapiens), Q969H0 | AlphaScreen FBW7–phospho-cyclin E peptide binding, activator screen | normalized activity (activation), % at 26.1 µM | 650,000 compounds, 0.13% hits; in the data active means normalized activity above about 1.9%;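 further: purified mutant Fbw7 with reduced substrate affinity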
TEAD-YAP inh: TEAD-YAP interaction inhibition, primary screen, TEAD-YAP interaction inhibitor project, luminescence, HEK-TIYL cells; TEAD-Gal4/YAP UAS-luciferase luminescence; inhibition, % at 9.12 µM; 640,000 compounds, 1.4% hits; in the data active means inhibition above about 32%
MITF inh: MITF inhibitors, primary screen, biochemical, AlphaScreen, human; Microphthalmia-associated transcription factor (Homo sapiens), O75030; AlphaScreen MITF homodimerization, bead proximity signal; inhibition, % at 2.6 µM; 650,000 compounds, 0.91% hits; in the data active means inhibition above about 50%
GPR151 ag: activators of human GPR151, primary screen, cell-based, PathHunter beta-arrestin, luminescence; G-protein coupled receptor 151 (Homo sapiens), Q8TDV0; PathHunter beta-arrestin GPR151 cells; activation, % at 11.2 µM; 650,000 compounds, 1% hits; AID 1508602, 2020; in the data active means activation above about 4.9%
MITF confirm: MITF inhibitors, retest of hits, confirmation, biochemical, AlphaScreen, triplicate | shares compounds with MITF inh | 4,700 compounds, 16% hits | AlphaScreen MITF homodimerization, biotin/His-MITF beads | inhibition, % at 2.6 µM;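 active means inhibition above a cutoff derived from the DMSO control wells, cut at about 28% in these data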;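 further: inhibitors lower the bead chemiluminescence by keeping MITF from dimerizing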
AS interf ctr: AlphaScreen optical interference compounds, counter-screen for MITF inhibitor project, biochemical, triplicate; shares compounds with MITF inh; 4,700 compounds, 7.6% hits; AID 1259376, 2018; LysRS AlphaScreen counterscreen, signal interference; inhibition, % at 2.6 µM;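 active means inhibition above a cutoff derived from the DMSO control wells, cut at about 30% in these data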
Each line names hits and unclear results; the compound was inactive in the other large screens (follow-up assays come after a bar, where shown).

CCN1CCN(CCOc2ccc(Cl)cc2Br)CC1	MITF inh 57 | MITF confirm inactive | AS interf ctr inactive
O=C(C1CCCN1S(=O)(=O)c1cccc2cccnc12)N1CCc2ccccc21 (centres undefined)	MITF inh 73.1 | MITF confirm inactive | AS interf ctr inactive
OCCOCCN1CCN(Cc2cc(Br)cs2)CC1	MITF inh 71 | MITF confirm inactive | AS interf ctr inactive
CC(C)N(Cc1ccccc1)C(=O)CN1C(=O)CN(C)C1=O	none
Cc1ccc(C(=O)Nc2ccc(N3CCOCC3)cc2)c(C)c1	none
O=C(c1ccccc1F)N1CCN(Cc2ccccc2Br)CC1	MITF inh 54 | MITF confirm inactive | AS interf ctr inactive
CC1CCCN(C2=NC(=O)/C(=C/c3ccc(F)cc3)S2)C1 (centres undefined)	none
COc1cc(CN2CCC(O)CC2)cc(Br)c1O	none
O=C(Nc1ccc(Br)cc1)Nc1cccc(Cl)c1	MITF inh 57 | MITF confirm inactive | AS interf ctr inactive
COc1ccc(CN2CCc3ccccc3C2)c(OC)c1	none
Oc1ccc(CNc2ccccc2Br)c2cccnc12	MITF inh 71 | MITF confirm 42 | AS interf ctr 87
Cc1ccc(C)c(C(=O)NCC(C)(C)N2CCOCC2)c1	none
Cn1c(SCC2CCCCO2)nnc1-c1ccccc1 (centres undefined)	none
CCOc1ccc(CN(C)CCN(C)C)cc1	MITF inh 85 | MITF confirm inactive | AS interf ctr inactive
CCOC(=O)C1=C(N)n2c(s/c(=C\c3ccc(OC)cc3)c2=O)=C(C(=O)OCC)C1c1ccc(OC)cc1 (centres undefined)	none
COCCCNCCCOc1ccc(C(C)C)c(C)c1	MITF inh 59 | MITF confirm inactive | AS interf ctr inactive
O=C(Nc1ccc(NC(=O)c2cnccn2)cn1)c1cccc(Cl)c1	none
COc1ccc(C(=O)n2c(=O)oc3ccccc32)cc1	none
COc1ccc(S(=O)(=O)N(CC(N)=O)c2ccc(Cl)cc2)cc1OC	none
CN1CCN(Cc2cc([N+](=O)[O-])c(O)c3ncccc23)CC1	MITF inh 96.9 | MITF confirm 105.3 | AS interf ctr 100.6
CC1NC(=O)NC1CCCCCC(=O)OCN1C(=O)c2ccccc2C1=O (centres undefined)	MITF inh 119 | MITF confirm 117 | AS interf ctr 99
COc1ccc(C2CC(=O)C3=C(C2)NC(C)=C(C(=O)OCc2ccccc2)C3c2cccc(F)c2)cc1 (centres undefined)	none
NC(=O)COC(=O)c1oc2ccccc2c1COc1ccccc1	MITF inh 64 | MITF confirm inactive | AS interf ctr inactive
COc1ccc(-c2ccc(=O)n(CC(=O)NCC3OCCc4ccccc43)n2)cc1OC (centres undefined)	none
NC(=O)Cn1c(=O)sc2ccccc21	none
COc1ccc(S(=O)(=O)NCC(=O)Nc2ccc(Oc3ccccc3)cc2)cc1OC	none
CC(C)N(C(=O)CNCCN1CCOCC1)c1ccccc1	MITF inh 72 | MITF confirm inactive | AS interf ctr inactive
COC(=O)c1cc(NC(=O)CSc2n[nH]c3nc4ccccc4n23)cc(C(=O)OC)c1	none
c1ccc(OCCNc2nc(Nc3cccnc3)nc3c2ncn3-c2ccccc2)cc1	none
O=C(NNc1ncnc(NNC(=O)c2ccncc2)c1[N+](=O)[O-])c1ccncc1	MITF inh 65 | MITF confirm 66 | AS interf ctr 100
O=C(O)c1cccc(NC(=S)N/N=C/c2ccccn2)c1	TEAD-YAP inh 34, MITF inh 95 | MITF confirm inactive | AS interf ctr inactive
CC(=O)NNC(=O)CSc1nnnn1C1CCCCC1	MITF inh 76 | MITF confirm inactive | AS interf ctr inactive

Bioassay records (PubChem)
